The values below come from PubChem BioAssay (NCI).

The panel holds about 83,000 compounds, 20% with a hit somewhere; the sample as a whole holds those more often.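 Note: values are percent growth. 100 is the growth of untreated cells, values between 100 and 0 indicate rising inhibition; between -100 and 0 indicates cell death.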 Values without a mark were called inactive. Activity calls are given as the source filed them. How the source made its calls: active means growth percent below 10; inactive means the rest.

Common to all, as to test: NCI-60 one-dose screen, 48 h (100 = growth as untreated, 0 = no growth, -100 = all killed)
What all share (conditions): 10 µM unless noted

The subject of assay [1] is SK-MEL-2 melanoma.
In assay [2] the test system is EKVX NSCLC.
Assay [3] deals with SN12C renal.
In assay [4] the test system is UO-31 renal.
Assay [5] deals with TK-10 renal.
Assay [6] deals with ACHN renal.
The test system of assay [7] is CAKI-1 renal.
Assay [8] deals with A498 renal.
Assay [9] has as its system CCRF-CEM leukemia.
For assay [10], the system named is MOLT-4 leukemia.
Assay [11] has as its system SR leukemia.
The subject of assay [12] is RPMI-8226 leukemia.
Assay [13] concerns OVCAR-8 ovarian.
The test system of assay [14] is OVCAR-5 ovarian.
For assay [15], the system named is OVCAR-4 ovarian.
For assay [16], the system named is SK-OV-3 ovarian.
Assay [17] deals with IGROV1 ovarian.
For assay [18], the system named is OVCAR-3 ovarian.
The test system of assay [19] is HS 578T breast.
For assay [20], the system named is NCI/ADR-RES ovarian.

With `CCOC(=O)C1=NN(c2ccccc2)C(=O)/C1=C\N1C(=O)/C(=C/c2cccc(O)c2)SC1=S`, the growth in assay [1] was 99.6%; in assay [2], 107%; in assay [3], 82.3%; in [4], 76%; in assay [5] it was 117%; in assay [6] it was 99.5%. Moreover, the growth is 100% in assay [7]; 94.5% in assay [8]; 93% in assay [9]; 95.7% in assay [10]; 83.3% in assay [11]; 88.1% in [12]. Further, the growth in assay [13] is 95.8%; in [14], 121%; in [15], 98.8%; in [16], 99.8%; in [17], 96%; in [18] it was 106%. Moreover, the growth in [19] is 94%.

With `CCNc1nnnn1CC`, the growth is 122% in assay [1]; 94.5% in assay [2]; 93% in assay [3]; 108% in assay [4]; 106% in assay [5]; 110% in assay [6]. Besides, the growth is 99.4% in [7]; 83.8% in [8]; 103% in assay [9]; 116% in [10]; 108% in assay [11]; 107% in [12]. Moreover, the growth was 113% in assay [13]; 115% in [14]; 110% in assay [15]; 109% in [16]; 115% in assay [17]; 109% in assay [18]. Besides, the figures for the growth in assay [19] and in assay [20] were 102% and 110%, respectively.

Take `O=C1c2ccccc2C(=O)c2c(O)c(Cl)cc(O)c21`: the growth in [1] was 124%; in assay [2], 98.3%; in assay [3], 96.5%; in [4], 79.8%; in assay [5], 89.4%; in assay [6] it was 92.1%. In addition, the growth was 95.1% in assay [7]; 91% in [8]; 64.3% in assay [9]; 75.9% in assay [10]; 62% in assay [11]; 96.4% in [12]. Also, the growth in [13] is 58.2%; in assay [14] it was 92.6%; in [15], 84.3%; in assay [16] it was 99.5%; in assay [17], 81.1%; in assay [18] it was -17.9% (active). Moreover, the results for the growth in [19] and in [20] were 106% and 93.7%, respectively.

For the molecule `CC(=O)C1Cc2ccccc2C1=O` (configuration not stated), the growth in assay [1] was 124%; in [2] it was 80.6%; in [3], 98%; in assay [4] it was 79.5%; in assay [5] it was 142%; in assay [6], 97.6%. Moreover, the growth in [7] was 82.6%; in assay [8], 110%; in assay [9] it was 125%; in assay [10], 115%; in assay [11], 108%; in [12], 117%. In addition, the growth was 119% in assay [13]; 101% in assay [14]; 104% in assay [15]; 96.1% in assay [16]; 116% in [17]; 112% in [18]. The growth in assay [19] was 103%.

Turning to `O=[N+]([O-])c1ccc(Oc2ccccc2Cl)c([N+](=O)[O-])c1`, the growth in assay [1] was 88.6%; in [2] it was 104%; in [3] it was 90.4%; in assay [4], 81.9%; in assay [5], 98.7%; in assay [6], 100%. Besides, the growth in [7] was 82.7%; in assay [8], 84.7%; in [9], 57.8%; in [10], 22.7%; in [11], 1.58% (active); in [12] it was 78.4%. Moreover, the growth in assay [13] was 93.2%; in [14] it was 116%; in [15], 56.4%; in assay [16], 99.8%; in assay [17] it was 104%; in assay [18], 94.1%. Further, the growth in assay [19] is 77.7%; in assay [20] it was 72.7%.

Turning to `Nc1nc(N)c2cc(Sc3cccc(C(F)(F)F)c3)ccc2n1`, the growth in [1] was 68.5%; in assay [2] it was 23.7%; in assay [3], 26.5%; in assay [4], 21.3%; in assay [5], 43.5%; in assay [6], 26.6%. Further, the growth was 9.5% (active) in assay [7]; 54% in assay [8]; 33.2% in [9]; 14.3% in [10]; -27.1% (active) in assay [11]; 5.83% (active) in [12]. Moreover, the growth was 31% in assay [13]; 45.1% in assay [14]; 63.9% in assay [16]; 21.9% in assay [17]; 25.4% in assay [18]; 40.4% in assay [19]. Also, in [20], the growth was 17.7%.

As to `c1ccc(C2NCCNC2c2ccccc2)cc1` (configuration not stated), the growth in [1] was 98.7%; in assay [2] it was 103%; in assay [3], 102%; in assay [4] it was 80.9%; in [5] it was 110%; in assay [6] it was 108%. For the same molecule, the growth in assay [7] was 97.6%; in assay [8] it was 80.6%; in assay [9], 104%; in assay [10], 99.7%; in assay [11] it was 98.1%; in assay [12], 108%. Besides, the growth in [13] was 101%; in [14], 99.3%; in assay [15], 116%; in [16] it was 113%; in [17], 102%; in assay [18] it was 113%. The growth in [19] was 104%; in assay [20], 109%.

For `O=C(O)c1cccc2cccc(-c3c4ccc(=O)c(O)c-4oc4c(O)c(O)ccc34)c12`, the growth was 96.8% in assay [1]; 83.7% in [2]; 91% in assay [3]; 66.6% in assay [4]; 110% in assay [5]; 92.3% in assay [6]. The growth was 90.2% in [7]; 104% in assay [8]; 94.7% in assay [9]; 82.2% in [10]; 83.6% in assay [11]; 123% in assay [12]. Besides, the growth is 100% in assay [13]; 97.5% in assay [14]; 97.4% in assay [15]; 90.1% in assay [16]; 101% in [17]; 93.5% in [18]. For the same molecule, the growth is 99.5% in assay [19] and 96.7% in assay [20].
